In the library only some 1.4% were active in any assay of this set; here they are far more common.
Vif-APOBEC3F blk = inhibitors of Vif-A3F interaction. HeLa A3F-eYFP + Vif (tagged APOBEC3F with the HIV-1 protein that degrades it), YFP fluorescence increase. 390,000 compounds, 0.2% hits. Potency, µM (top dose mostly 46.1 µM), inactives show at the highest dose activity, negative = active; further: potency means the concentration at half of the fitted maximal effect; % of control where 0% means no effect; nearly all actives have a fitted effect of over 65% in size
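HeLa cells stably expressing Vif plus C-terminally eYFP-tagged A3F were seeded, incubated overnight at 37 deg C, dosed with compound, incubated overnight again at 37 deg C. Yellow fluorescence (Ex 488/Em 500-530) reported blocked Vif-mediated A3F-eYFP degradation.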
ALOX12 inh = ALOX12 (human) lipoxygenase inhibition; P18054; purified 12hLO, xylenol orange hydroperoxide absorbance; Potency, µM (doses to about 108 µM), inactives show at the top dose activity change, negative = inhibition, actives largely listed as inhibitors; 580,000 compounds, 1.1% hits; AID 1671190; further: potency means the concentration at half of the fitted maximal effect; on the % scale 0 is the no-effect control and ±100 the full control effect
Target sequence (P18054 whole entry, looked up): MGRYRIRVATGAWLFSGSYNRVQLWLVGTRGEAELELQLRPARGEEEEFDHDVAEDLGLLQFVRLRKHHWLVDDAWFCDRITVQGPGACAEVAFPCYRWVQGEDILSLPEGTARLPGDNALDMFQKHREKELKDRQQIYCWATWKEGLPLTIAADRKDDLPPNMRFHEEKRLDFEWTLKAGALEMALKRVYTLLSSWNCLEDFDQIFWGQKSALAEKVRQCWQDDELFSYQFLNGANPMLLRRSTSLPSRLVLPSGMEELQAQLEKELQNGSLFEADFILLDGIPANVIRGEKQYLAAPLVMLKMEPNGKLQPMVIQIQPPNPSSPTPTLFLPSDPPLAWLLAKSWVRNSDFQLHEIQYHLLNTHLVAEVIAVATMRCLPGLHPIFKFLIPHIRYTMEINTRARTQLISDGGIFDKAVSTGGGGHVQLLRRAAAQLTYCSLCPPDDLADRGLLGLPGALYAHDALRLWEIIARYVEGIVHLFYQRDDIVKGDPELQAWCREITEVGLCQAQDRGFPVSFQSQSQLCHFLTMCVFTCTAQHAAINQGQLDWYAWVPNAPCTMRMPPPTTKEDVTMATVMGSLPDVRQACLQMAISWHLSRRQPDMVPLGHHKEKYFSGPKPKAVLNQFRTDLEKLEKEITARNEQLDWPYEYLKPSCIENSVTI
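Purified human 12hLO (150 nM final) in 25 mM Hepes, 0.01% Triton X-100, pH 7.0 was preincubated 15 min at room temperature with compound. Then 40 uM arachidonic acid was added, 30 min. Hydroperoxide was read by Fe-XO absorbance ratio 573/405 nm.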
PTAP TSG101 blk = blocks PTAP/TSG101 interaction to inhibit HIV-1 budding. Q99816. AID 493005. 340,000 tested, under 10 active. Fluorescence polarization, FITC-PTAP peptide / Tsg101 binding. Potency, µM (doses to about 115 µM), for inactives: at the highest dose activity change, negative = inhibition, actives largely listed as inhibitors; active means well fitted inhibition curve with a large enough effect in the main read-out, with a control signal flat, not every such curve was filed as active; inconclusive means small, poorly fitted or top-dose-only effect, or effect the other way, or a change in a side signal; inactive means no such curve, though single readings can be large or run the other way; further: potency means the concentration at half of the fitted maximal effect; % of control where 0% means no effect
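Compounds were pin-transferred onto Tsg101 binding domain (10 uM final) in HEPES pH 7.5 buffer, then FITC-PTAP peptide was added at 50 nM final. After 20 min at RT, polarization reported peptide displacement across a qHTS concentration series.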
Akt phos inh = inhibitors of Akt phosphorylation | Neuro2A IGF-stimulated pAkt S473 HTRF, 20 min; active compounds read low | activity change, % for hits at 50 µM | 360,000 compounds, 0.32% hits | AID 651550; in the data active means activity change below about -80%; inconclusive means mostly about -51% to -80%; further: on the % scale 0 is the no-effect control and ±100 the full control effect
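Single-point screen (50 µM final compound) in Neuro2A cells stimulated 20 min with 6 nM IGF at 37 deg C. After lysis, Ser473-phosphorylated Akt read by HTRF (ex 330 nm, em 615/665 nm) as the 665/615 ratio.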
S-ASM inh = inhibitors of human secretory acid sphingomyelinase; P17405; placental ASM, HMU-PC fluorogenic substrate, 60 min; Potency, µM (highest dose often 57.5 µM), inactives show at the highest dose activity change, negative = inhibition, hits mostly inhibitors; 340,000 compounds, 0.006% hits; AID 504937; further: potency means the concentration at half of the fitted maximal effect
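Steps: dispense placental human ASM, pin compound, wait 10 min at room temperature, add HMU-PC0 substrate at 9 uM final, incubate 60 min at 37 °C, add stop solution raising pH to 10, read fluorescence.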
Vif-A3G inh = inhibitors of Vif-APOBEC3G interaction. Potency, µM (top dose mostly 46.1 µM), inactives show top-dose activity, negative = active, hits mostly inhibitors. HeLa A3G-eYFP + Vif (tagged APOBEC3G with the HIV-1 protein that degrades it), YFP fluorescence, overnight. Q9HC16. 410,000 compounds, 0.076% hits. AID 602310; further: potency means the concentration at half of the fitted maximal effect; on the % scale 0 is the no-effect control and ±100 the full control effect; nearly all actives have a fitted effect of over 60% in size
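HeLa cells stably expressing Vif and C-terminally eYFP-tagged A3G, seeded overnight at 37 deg C, then exposed to compound by pintool overnight at 37 deg C. Rise in yellow fluorescence (Ex 488/Em 500-530, Acumen) marks blocked Vif-driven A3G degradation.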
* marks the source's active call; other numbers are inactive results; i = inactive; ? = inconclusive; . = not tested or not shown. Unless noted, the call rests on the fitted dose curve; in most records, active means well fitted curve in the direction sought with a large enough effect; inconclusive means small, poorly fitted or top-dose-only effect, or another doubt; inactive means no such curve, though single readings can be large; an effect the other way counts as inactive or inconclusive.

SMILES | Vif-APOBEC3F blk | ALOX12 inh | PTAP TSG101 blk | Akt phos inh | S-ASM inh | Vif-A3G inh
Cc1cccc(C)c1NC(=O)C(=O)c1c[nH]c2ccccc12 | . | 0.2% | . | . | . | .
Cc1ccc(-c2cc(Nc3ccccc3C(F)(F)F)nc(C)n2)cc1 | . | 15.8µM* | . | . | . | .
CCS(=O)(=O)N1CC2(CN(Cc3ccc4c(c3)OCO4)[C@@H](CO)c3[nH]c4cc(OC)ccc4c32)C1 | . | 14.1µM* | . | . | . | .
Cc1ccc(-c2cc(Nc3ccccc3)nc(C)n2)cc1 | . | 7.08µM* | . | . | . | .
COc1ccc(C)cc1Nc1n[n+](-c2ccccc2)c(-c2ccc(NC(C)=O)cc2)s1 | -7.3% | -16.4% | 2.4% | i | -0.5% | 0.8%
COC(=O)c1ccc(-c2ccc(C(c3c(C)[nH][nH]c3=O)c3c(C)[nH][nH]c3=O)o2)cc1 | 8.7% | 35.5µM* | -4.2% | i | 1.9% | -0.6%
CN(C(=O)c1cc2ccccc2oc1=O)C1CCCN(CCCc2ccccc2)C1 (stereo unspecified) | . | 6.2% | . | . | . | .
OC[C@@H]1CN(Cc2cccc3ccccc23)C[C@H](n2cnc3c(NCc4ccco4)ncnc32)O1 | . | 35.5µM* | . | i | . | -1.4%
O=C(OCc1ccc(Cl)cc1)c1ccc(N2CCOCC2)nc1 | . | 15.7% | . | . | . | .
CN=Cc1nc(-c2ccccc2)oc1O | 2.8% | ? | -2.2% | i | 3.0% | 1.3%
CCCCc1ccc(NC(=O)CN2C(=O)NC(c3ccc(Cl)cc3)C3=C2COC3=O)cc1 (stereo unspecified) | . | -15.4% | . | . | . | .
COCCn1nnnc1C(c1ccc(OC)cc1OC)N1CCN(c2ccccc2F)CC1 (stereo unspecified) | 0.3% | 39.8µM* | -7.2% | i | 1.3% | -6.7%
Cc1cc(C(c2ccc(C)o2)c2ccc(C)o2)c(O)c([N+](=O)[O-])c1 | 3.4% | 35.5µM* | -3.5% | i | -14.9% | -0.6%
CCn1c(CSc2n[nH]c(-c3ccccc3)n2)nc2cc(S(=O)(=O)N(C)C)ccc21 | . | 33.1% | . | . | . | .
COc1ccc(C2C(C(=O)N3CCC(C)CC3)c3ccccc3C(=O)N2C)cc1 (stereo unspecified) | -4.3% | -18.6% | 1.1% | i | 3.3% | 1.8%
O=C(NCC1CCCO1)c1cccc2c1C(=O)c1ccc(N3CCC(Cc4ccccc4)CC3)cc1S2(=O)=O (stereo unspecified) | 25.1µM* | . | ? | i | -14.7% | ?
CC(CN1CCCCC1)NC(=O)c1cc(-c2ccccn2)nc2ccc(Cl)cc12 (stereo unspecified) | -4.0% | 3.0% | -0.9% | i | 1.5% | -0.4%
O=C(c1ccc(Cl)cc1)C(CN1CCCCCC1)c1ccccc1 (stereo unspecified) | . | -13.8% | . | . | . | .
Cc1ccc(-c2csc(/C=C/c3cccc(O)c3)n2)cc1 | . | 7.08µM* | . | . | . | .
Cc1cccc(C(CC(=O)Nc2ccc(-c3ccno3)cc2)n2cccc2)c1 (stereo unspecified) | . | -21.8% | . | . | . | .
O=C(Nc1ccc2[nH]c(=S)sc2c1)c1ccccc1 | 2.2% | ? | -0.8% | i | -0.6% | 1.3%
Cc1ccc(C)c(NC(=O)c2cc3c([nH]c4ccccc43)c(C)n2)c1 | 3.5% | 0.0% | 0.4% | -101.3%* | 6.6% | -1.1%
Cc1cccc(-c2nc(C#N)c(NCc3ccccc3)o2)c1 | . | 50.1µM* | . | . | . | .
COc1cc(CN2CCCC(C(=O)N3CCc4ccccc4C3)C2)cc(OC)c1OC (stereo unspecified) | -9.7% | ? | 0.5% | i | 0.5% | -4.4%
Cc1cc(NC(=O)CSc2ncn(-c3ccccc3)n2)no1 | -7.0% | 13.5% | -3.5% | -111.6%* | -0.9% | -4.1%
SMILES | Vif-APOBEC3F blk | ALOX12 inh | PTAP TSG101 blk | Akt phos inh | S-ASM inh | Vif-A3G inh
CN1CCN(C2CN(Cc3cn(Cc4cccc(Cl)c4)nn3)S(=O)(=O)C2)CC1 (stereo unspecified) | . | ? | . | i | . | .
Cc1ccc(NC(=O)/C(C#N)=C/c2cc(C(C)(C)C)c(O)c(C(C)(C)C)c2)cc1C | . | -21.1% | . | . | . | .
Cc1ccc2c(c1)N(C)/C(=C/c1cccc[n+]1C)S2 | 11.2µM* | ? | -2.6% | i | -2.8% | ?
CCn1nc(C(=O)Nc2ccc(OC)c(Oc3ccc(OC)cc3)c2)c2ccccc2c1=O | . | -3.7% | . | . | . | .
CSc1cccc(NC(=O)Cc2cccc(F)c2)c1 | . | -15.4% | . | . | . | .
CN1CCN(C(=O)CCn2cnc3c2c(=O)n(C)c(=O)n3C)CC1 | . | -27.6% | . | . | . | .
COc1cccc(C2c3cc4c(cc3OC(NNC(N)=O)C2C)OCO4)c1O (stereo unspecified) | -9.4% | 15.8µM* | -3.1% | i | -0.8% | ?
CN(Cc1cnn(C)c1)C(=O)c1nn(-c2ccccc2)c(=O)c2ccccc12 | . | 9.0% | . | . | . | .
CCOC(=O)c1ccc(Nc2nc3ccccc3nc2NS(=O)(=O)c2ccc(C)c(C)c2)cc1 | . | -3.4% | . | . | . | .
OC(C#CCCN1CCCCC1)(c1ccccc1)C1CCCCC1 (stereo unspecified) | 2.3% | 162.4% | -0.3% | i | -4.0% | 6.1%
CCOc1ccc(-c2cc3ccccc3[nH]2)cc1 | . | 12.6µM* | . | . | . | .
S=C(SSC(=S)N1CCOCC1)N1CCOCC1 | . | 5.01µM* | . | i | . | -12.3%
CCNc1nc(Oc2ccc(C(=O)OCC)cc2)nc(SC)n1 | -2.1% | -25.0% | -3.0% | -121.1%* | -5.9% | -7.4%
Cc1ccc(CN(Cc2cc3cc(C)ccc3[nH]c2=O)C(=O)N2CCOCC2)cc1 | -5.8% | 47.8% | 0.0% | -106.3%* | -1.6% | 0.0%
COC(=O)c1ccc(OCC(=O)c2ccccc2OC)cc1 | -4.0% | 20µM* | -7.8% | i | -0.8% | -0.9%
CCCCCCCCS(=O)CCC(=O)O (stereo unspecified) | -2.9% | 25.1µM* | 1.7% | i | 1.7% | -2.2%
O=C(Cc1ccccc1)N/N=C/c1ccc(-c2ccc([N+](=O)[O-])cc2)o1 | ? | -2.9% | ? | i | 1.3% | 7.94µM*
CC1(C)CC(=O)C2=C(C1)N1CCc3cc4c(cc3C1=CC2c1ccc(F)cc1)OCCCO4 (stereo unspecified) | . | 25.1µM* | . | . | . | .
COc1cccc(CNC(=O)c2cccc(N3CCCN(Cc4ccc(C)cc4)C3=O)c2)c1 | . | -13.2% | . | . | . | .
O=CNc1ccc2c3c(cccc13)-c1ccccc1-2 | ? | 4.5% | -6.5% | i | i | 12.6µM*
O=C(NC1CCS(=O)(=O)C1)c1cc(-c2ccco2)on1 (stereo unspecified) | . | -29.7% | . | . | . | .
COc1ccc(C2Oc3c(C(C)(C)C)cc(C(C)=O)c4c(OC(C)=O)c(C(C)(C)C)cc2c34)cc1OC (stereo unspecified) | . | -6.5% | . | . | . | .

Assay outcomes from PubChem BioAssay.
